Screening data: PubChem BioAssay, National Center for Advancing Translational Sciences (NCATS)
PI5P4K alpha inh – qHTS for Inhibitors of phosphatidylinositol 5-phosphate 4-kinase (PI5P4K); AID 652105, 2013; max response, %; Phosphatidylinositol 5-phosphate 4-kinase type-2 alpha (Homo sapiens), P48426; 330,000 tested, 1.2% active; PI5P4Kalpha enzyme, ADP-Glo luminescence, 60 min; hits give low values; active means max response of -50% or lower; inconclusive means between -30% and -50%; inactive means -30% or higher; further: value at the top dose of about 77 µM; on the % scale 0 is the no-effect control and ±100 the full control effect
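PI5P4Kalpha ADP-Glo assay; 5 microM ATP final; 60 min RT reaction; HEPES pH 7.4/EGTA/CHAPS, 5% DMSO; controls lacking substrate or enzyme; luminescent end-point.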
HP1b binding inh – HTS for Inhibitors of HP1-beta Chromodomain Interactions with Methylated Histone Tails; Chromobox protein homolog 1 (Homo sapiens), P83916; AlphaScreen HP1-beta / biotin-H3K9me3 peptide binding; Potency, µM (doses to about 114 µM), for inactives: at the highest dose activity change, negative = inhibition, most hits filed as inhibitors; 390,000 tested, 0.56% active; AID 540317, 2011; further: potency means the concentration at half of the fitted maximal effect; nearly all actives have a fitted effect of over 70% in size
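Compound inhibition of the preformed complex between 50 nM HP1-beta and 50 nM biotinylated H3K9me3 peptide was read by AlphaScreen. Buffer was PBS pH 7.4 with 0.01% Tween-20. Incubations ran 30 min at room temperature, with 10 ug/mL donor/acceptor beads.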
BAZ2B inh – qHTS Assay for Inhibitors of BAZ2B; AlphaScreen BAZ2B-H3K14Ac peptide displacement; Potency, µM (highest dose often 114 µM), inactives show at the highest dose activity change, negative = inhibition, hits mostly inhibitors; 360,000 tested, 4.4% active; AID 504333, 2011; further: potency means the concentration at half of the fitted maximal effect; on the % scale 0 is the no-effect control and ±100 the full control effect; nearly all actives have a fitted effect of over 60% in size
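AlphaScreen displacement of biotin-H3(5-23)K14Ac peptide (50 nM final) from BAZ2B (50 nM final) in PBS pH 7.4, 0.01% Tween-20; complex preformed 30 min RT, then compounds (top 110 uM) 30 min RT, beads 20 min dark.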
G9a block – qHTS Assay for Inhibitors of Histone Lysine Methyltransferase G9a. Histone-lysine N-methyltransferase EHMT2 (Homo sapiens), Q96KQ7. G9a H3K9 monomethylation, AlphaScreen, 2 h. Potency, µM (top dose mostly 102 µM), without a hit: top-dose activity, negative = inhibition, usual class: inhibitors. 350,000 tested, 8.8% active; further: potency means the concentration at half of the fitted maximal effect; on the % scale 0 is the no-effect control and ±100 the full control effect; nearly all actives have a fitted effect of over 75% in size
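AlphaScreen read-out: biotin-H3K9 peptide (500 nM) methylation by 20 nM enzyme with 20 uM SAM, 2 h at room temperature after 15 min compound preincubation; anti-monomethyl H3K9 antibody plus donor/acceptor beads, 10 min dark.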
JMJD2A Tudor inh – qHTS Assay for Inhibitors of JMJD2A-Tudor Domain; Lysine-specific demethylase 4A (Homo sapiens), O75164; AlphaScreen JMJD2A-Tudor / H3K4me3 peptide binding; Potency, µM (series often up to 114 µM), inactives show at the highest dose activity change, negative = inhibition, usual class: inhibitors; 390,000 tested, 4.4% active; AID 504339, 2011; further: potency means the concentration at half of the fitted maximal effect; on the % scale 0 is the no-effect control and ±100 the full control effect; nearly all actives have a fitted effect of over 50% in size
Target sequence (O75164 whole entry, looked up, the tested form may be a part): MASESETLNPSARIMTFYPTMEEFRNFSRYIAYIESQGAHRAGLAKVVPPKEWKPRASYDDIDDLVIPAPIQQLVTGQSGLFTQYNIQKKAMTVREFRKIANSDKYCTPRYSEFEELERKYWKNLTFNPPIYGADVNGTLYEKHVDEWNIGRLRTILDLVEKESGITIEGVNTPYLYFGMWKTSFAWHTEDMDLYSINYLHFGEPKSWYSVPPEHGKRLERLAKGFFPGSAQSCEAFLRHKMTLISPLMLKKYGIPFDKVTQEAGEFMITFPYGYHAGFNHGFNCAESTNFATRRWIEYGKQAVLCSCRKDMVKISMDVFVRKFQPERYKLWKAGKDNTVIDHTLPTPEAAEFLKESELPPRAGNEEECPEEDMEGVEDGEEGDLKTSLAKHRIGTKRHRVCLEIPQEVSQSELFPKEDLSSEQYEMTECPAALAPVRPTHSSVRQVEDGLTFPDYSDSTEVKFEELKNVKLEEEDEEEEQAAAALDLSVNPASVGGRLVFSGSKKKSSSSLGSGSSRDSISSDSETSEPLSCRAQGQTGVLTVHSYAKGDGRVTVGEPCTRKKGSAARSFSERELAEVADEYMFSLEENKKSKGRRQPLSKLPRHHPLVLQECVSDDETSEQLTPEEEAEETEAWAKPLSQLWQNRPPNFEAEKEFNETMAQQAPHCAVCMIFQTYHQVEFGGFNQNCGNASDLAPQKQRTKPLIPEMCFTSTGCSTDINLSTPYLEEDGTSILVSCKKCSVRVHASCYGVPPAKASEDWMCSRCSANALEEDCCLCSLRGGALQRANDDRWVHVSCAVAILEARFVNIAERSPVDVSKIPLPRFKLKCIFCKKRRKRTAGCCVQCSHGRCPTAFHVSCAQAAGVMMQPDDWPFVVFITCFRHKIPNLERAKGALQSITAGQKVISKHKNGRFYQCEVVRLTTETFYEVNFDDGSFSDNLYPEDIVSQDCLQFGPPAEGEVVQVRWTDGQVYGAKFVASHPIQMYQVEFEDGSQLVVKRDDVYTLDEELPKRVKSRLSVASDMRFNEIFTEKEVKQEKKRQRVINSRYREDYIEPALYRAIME
L3MBTL1 block – qHTS Assay for the Inhibitors of L3MBTL1; AlphaScreen L3MBTL1–H3K9me1 peptide binding; Potency, µM (top dose mostly 57.1 µM), for inactives: top-dose activity, negative = inhibition, actives largely listed as inhibitors; 230,000 tested, 0.66% active; further: potency means the concentration at half of the fitted maximal effect; on the % scale 0 is the no-effect control and ±100 the full control effect; nearly all actives have a fitted effect of over 60% in size
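Displacement of a biotinylated histone H3(1-15) peptide monomethylated at Lys9 (75 nM) from L3MBTL1 (50 nM) was measured by AlphaScreen after a 30 min room-temperature compound incubation; cefsulodin titration served as intraplate control.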
Starred values were filed as active, the others as inactive; ? = inconclusive; nt = not tested or not shown; [ ] = dose if it differs, or a comment. Sampled rows, rich in hits. Any-hit rate of the full collection: about 11%. Unless noted, the call rests on the fitted dose curve; in most records, active means well fitted inhibition curve with a large enough effect; inconclusive means small, poorly fitted or top-dose-only effect; inactive means no such curve, though single readings can be large or run the other way.

SMILES	PI5P4K alpha inh	HP1b binding inh	BAZ2B inh	G9a block	JMJD2A Tudor inh	L3MBTL1 block
O=c1[nH]c(=O)c2ccccc2o1	2	33%[57 µM]	nt	?	7%	nt
Cc1noc(C(=O)Nc2sc3c(c2C#N)CCC3)c1Cl	-15	-4%	-34%	45µM*	-28%	nt
CC1(C)OC(c2ccccc2)=C/C(=C/C=C2C(=O)NC(=S)NC2=O)O1	?	11µM*	10µM*	10µM*	?	?
CC[C@@H]1[C@@H]2C[C@H]3[C@H]4N(C)c5ccccc5[C@@]45C[C@@H]([C@@H]2[C@@H]5O)N3[C@H]1O	nt	nt	nt	-1%[21.5 µM]	nt	nt
O=C(c1cccc(Cl)c1)C1CCCN(Cc2cccc3cnccc23)C1 (stereo unspecified)	-5	?	?	?	45µM*	-13%
O=C(O)c1cccc2c1NC(c1cccc([N+](=O)[O-])c1)C1CC(Sc3ccccc3[N+](=O)[O-])C(Cl)C21 (stereo unspecified)	-23	?	22µM*	16µM*	22µM*	20µM*
O=C(CCc1nc(C2=CCN(Cc3cccc(Cl)c3)CC2)no1)Nc1ccccc1F	nt	15%[57 µM]	-23%	-46%[59 µM]	-34%	nt
C=CCc1cc(C=C2C(=O)NC(=O)NC2=O)cc(OC)c1OCc1ccc(C(=O)O)cc1	-62*	44%	-7%	32µM*	-27%	nt
C=CCn1c(O)c(C(C)=Nc2ccc(C(=O)OCC)cc2)c(=O)[nH]c1=O	-17	30%	79µM*	?	5%	nt
COc1c2c(cc3c1OCO3)C13C=CC(OC)CC1N(C2)CC3O (stereo unspecified)	nt	nt	nt	-30%[2.33 µM]	nt	nt
Clc1ccc2c(c1)C(c1ccccc1)=NCc1nncn1-2	nt	nt	nt	-29%[12.7 µM]	nt	nt
CSCCC(=O)Nc1cc(S(=O)(=O)N2CCOCC2)ccc1N1CCN(C)CC1	-9	19%	-2%	?	-16%	-5%
COc1ccccc1C1Nc2ccccc2-n2c(-c3ccccc3)c3c(=O)n(C)c(=O)n(C)c3c21 (stereo unspecified)	nt	50%	-23%	?	-26%	nt
FC(F)(F)c1ccccc1CN1CCN(Cc2ccccc2)CC1	nt	?	50µM*	3.2µM*	4µM*	nt
CCC1CN2CCC1CC2C(O)c1ccnc2ccc(OC)cc12 (stereo unspecified)	nt	nt	nt	6%[2.33 µM]	nt	nt
O=C(NC1(C(F)(F)F)Oc2ccc(Cl)cc2O1)N1CCC2(CC1)OCCO2 (stereo unspecified)	-2	-5%	79µM*	?	32µM*	nt
CN1CCc2cc3c(cc2[C@@H]1O)OCO3	nt	nt	nt	11%[21.5 µM]	nt	nt
O=C(OCC(=O)N1CCOCC1)c1ccc[nH]c1=O	-1	-4%	nt	20µM*	18µM*	4%
O=C(CCC(=O)Nc1ccccc1Cl)N/N=C/c1ccccc1	-6	41%	5%	8%[59 µM]	-6%	1%
O=C(CS(=O)C(c1ccccc1)c1ccccc1)NO (stereo unspecified)	nt	nt	nt	3%[12.7 µM]	nt	nt
Cc1ccc2c(c1)CC1(CN2C)C(=O)NC(=O)N(c2cccc(C)c2C)C1=O (stereo unspecified)	-3	49%	-2%	7.9µM*	-15%	5%
COc1ccc2[nH]c(C)c(CCN3CCC(=O)C(C)C3C)c2c1 (stereo unspecified)	0	14%	?	?	?	-9%
